The campaign covered roughly 5,500 compounds. About 2,000 (36%) were called active. Another 18% or so got no clear call; they are omitted. Some of the results follow. A number with no mark means an inactive call. Rule as the data show it: active = normalized growth mostly below about 0.91 (no sharp cut-off); inconclusive = no clear call, values can overlap the other calls; inactive = mostly above about 0.92.
Experiment: chemical genetic growth profiling, strain panel (AID 1159580);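 also: tested at 20 µM; growth read once vehicle control cultures reached saturation at 30 °C; 1 = growth at the plate median or of vehicle wells; lower values mean less growth of the strain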
Conditions: S. cerevisiae deletion strains, growth OD
[1] = locus YAL040C, strain CLN3, hits give low values
[2] = locus YCL061C, strain MRC1 (second series), hits give low values
[3] = locus YDR363W, strain ESC2, hits give low values
[4] = locus YER002W, strain NOP16, hits give low values
[5] = locus YGR078C, strain PAC10, hits give low values
[6] = locus YGR229C, strain SMI1, hits give low values
[7] = locus YMR307W, strain GAS1, hits give low values
[8] = locus YNL153C, strain GIM3, hits give low values
[9] = locus YNL175C, strain NOP13, hits give low values
[10] = locus YNL197C, strain WHI3, hits give low values
[11] = locus YNL224C, strain SQS1, hits give low values
[12] = locus YOR083W, strain WHI5 (second series), hits give low values
[13] = locus YMR263W, strain SAP30, hits give low values
[14] = locus YNL128W, strain TEP1, hits give low values
[15] = locus YNL322C, strain KRE1, hits give low values
[16] = locus YPL241C, strain CIN2, hits give low values
[17] = locus YJR075W, strain HOC1, hits give low values

Structure (SMILES) | normalized growth [1] | normalized growth [2] | normalized growth [3] | normalized growth [4] | normalized growth [5] | normalized growth [6] | normalized growth [7] | normalized growth [8] | normalized growth [9] | normalized growth [10] | normalized growth [11] | normalized growth [12] | normalized growth [13] | normalized growth [14] | normalized growth [15] | normalized growth (locus YPL055C, strain LGE1, hits give low values) | normalized growth [16] | normalized growth [17] | normalized growth (locus YAL013W, strain DEP1, hits give low values) | normalized growth (locus YDR150W, strain NUM1, hits give low values)
NC(=O)C1=CN(C2OC(COP(=O)(O)OP(=O)(O)OC[C@H]3O[C@@H](n4cnc5c(N)ncnc54)C(OP(=O)(O)O)[C@H]3O)C(O)C2O)C=CC1 (stereo partly drawn) | 0.989 | 0.997 | 0.976 | 0.977 | 0.979 | 1 | 1 | 1.02 | 0.98 | 0.986 | 1 | 0.991 |  |  |  |  |  |  |  | 
CCCN1CCC[C@H](c2cccc(O)c2)C1 | 1 | 0.999 | 1.03 | 0.988 | 1.01 | 1 | 0.992 | 1.18 | 0.995 | 1.01 | 1 | 1 | 0.993 | 1.01 | 1 | 0.994 | 1.01 |  |  | 
CCCN1CCC[C@@H](c2cccc(O)c2)C1 | 0.98 | 1 | 1.03 | 0.983 | 0.984 | 0.999 | 0.996 |  | 1.01 | 0.446 (active) | 0.993 | 1.01 | 1 | 0.999 |  |  | 0.999 | 1 |  | 
CCCN1CCC[C@@H](c2cccc(C#N)c2)C1 | 0.986 | 1.01 | 1.04 | 0.989 |  | 1.04 |  |  | 0.993 | 1.04 | 1.01 | 0.978 | 1.01 |  | 1 |  |  | 1 | 1.01 | 0.994

Reference: PubChem BioAssay AID1159580 (chemical genetic matrix, 2015)
